Source: PubChem (National Center for Advancing Translational Sciences (NCATS))
VACV Venus inh: qHTS for Stage-Specific Inhibitors of Vaccinia Orthopoxvirus: Venus Reporter Primary qHTS | Vaccinia virus Venus reporter expression, fluorescence | Potency, µM (highest dose often 36.5 µM), for inactives: top-dose activity change, negative = inhibition, usual class: inhibitors | 330,000 tested, 0.46% active | AID 720580, 2013; calls by dose curve; tested in A549 cells; note: % is set by controls: 0 for no effect and ±100 for the full control effect; nearly all actives have a fitted effect of over 30% in size
Pf growth 96h: Primary qHTS for delayed death inhibitors of the malarial parasite plastid, 96 hour incubation. 320,000 tested, 6.9% active. P. falciparum luciferase reporter growth, 96 h. Potency, µM (series often up to 28.7 µM), without a hit: at the top dose activity change, negative = inhibition, usual class: inhibitors; note: % is set by controls: 0 for no effect and ±100 for the full control effect
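Delayed-death screen, second-generation endpoint: infected erythrocytes, 2% hematocrit, 0.05% parasitemia final; 96 hours at 37 C, 5% CO2; luciferase detection reagent; luminescence decrease equals reduced growth.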
Vaccinia mCherry: qHTS for Stage-Specific Inhibitors of Vaccinia Orthopoxvirus: mCherry Reporter Primary qHTS; Vaccinia virus mCherry reporter infection, fluorescence; Potency, µM (top dose mostly 36.5 µM), for inactives: at the highest dose activity change, negative = inhibition, actives largely listed as inhibitors; 310,000 tested, 0.63% active; AID 720579, 2013; calls by dose curve; tested in A549 cells; note: % is set by controls: 0 for no effect and ±100 for the full control effect; nearly all actives have a fitted effect of over 35% in size
NS1 inh: qHTS Assay for Inhibitors of Influenza NS1 Protein Function | Potency, µM (highest dose often 46.1 µM), for inactives: at the highest dose activity, positive = more growth | AID 2326, 2010 | 270,000 tested, 0.4% active; calls by dose curve; note: actives are rising curves; nearly all actives have a fitted effect of over 50% in size
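In this qHTS, NS1 from influenza A is expressed in budding yeast, where it slows growth. Cells are switched from glucose to 2% galactose medium (pH 6.0, -URA), treated with compound, and growth recovery is read at OD600.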
HCV inhibitor: qHTS Assay for Inhibitors of Hepatitis C Virus (HCV); Huh7.5.1 HCVcc-Cre infection, luciferase reporter, 44 h; Potency, µM (highest dose often 41.8 µM), for inactives: at the top dose activity change, negative = inhibition, usual class: inhibitors; 340,000 tested, 3.4% active; note: % is set by controls: 0 for no effect and ±100 for the full control effect
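A cell-based infection assay in which seeded cells (1,000 per well) receive test compound after 4 h, are inoculated with HCVcc-Cre at approximately 0.5 moi, and are incubated 44 h before luminescence detection.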
Pf growth 48h: Primary qHTS for delayed death inhibitors of the malarial parasite plastid, 48 hour incubation | P. falciparum luciferase growth in erythrocytes, 48 h | Potency, µM (series often up to 28.7 µM), without a hit: at the highest dose activity change, negative = inhibition, actives largely listed as inhibitors | 310,000 tested, 5.9% active | AID 504832, 2011; note: % is set by controls: 0 for no effect and ±100 for the full control effect
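Erythrocytes infected with P. falciparum carrying an integrated firefly luciferase reporter (2% hematocrit, 0.1% parasitemia final) were exposed to compounds in RPMI 1640 with 0.5% Albumax at 37 C, 5% CO2. Growth inhibition was scored as reduced luminescence.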
Numbers without * were called inactive; i = inactive; ? = inconclusive; nt = no result given; [ ] = another dose, or the depositor's remark. An excerpt weighted towards active compounds, which were near 11% of everything screened. Unless noted, calls come from the whole dose curve; as a rule, active = well fitted inhibition curve with a large enough effect; inconclusive = small, poorly fitted or top-dose-only effect, or another doubt; inactive = no such curve, though single readings can be large or run the other way. Potency is the fitted concentration of half-maximal effect.

SMILES	VACV Venus inh	Pf growth 96h	Vaccinia mCherry	NS1 inh	HCV inhibitor	Pf growth 48h
COc1ccc(C(=O)c2ccccc2O)c(O)c1	-9%	?	-1%	nt	9%	4.1µM*
CC(C)c1ccc(C2NCc3ccccc3-n3cccc32)cc1 (configuration not stated)	nt	3%	nt	-6%	?	?
O=C(c1cc(-c2ccccc2)nn1-c1ccccc1)N1CCN(S(=O)(=O)c2c(F)cccc2F)CC1	-12%	?	i	nt	13µM*	?
CC1CC(C)CN(CC(=O)NC(c2ccccc2)c2ccccc2)C1 (configuration not stated)	nt	5%	nt	-2%	-6%	12µM*
CC(=O)Nc1cccc(C(=O)/C=C/c2ccc(F)cc2)c1	-25%	?	-22%	-44%	?	-10%
Cc1ccc(Cl)cc1N1CCN(C2CCCCC2NS(=O)(=O)c2ccccc2)CC1 (configuration not stated)	nt	19%	nt	12%	18%	?
CCOc1ccc(-c2nc(N)ncc2-c2ccccc2)c(O)c1	?	?	?	-40%	10µM*	?
Cc1cc(NC(=O)c2cnn3c(C(F)F)cc(-c4ccccc4)nc23)no1	nt	-7%	nt	-1%	?	?
Cc1cc2c(cc1S(=O)(=O)N1CCCC1)n(C)c(=O)c(=O)n2C	nt	13µM*	nt	10%	24%	-2%
CC(=O)c1ccc2c(c1)N(CCCN1CCN(CCO)CC1)c1ccccc1S2	nt	13µM*	nt	nt	nt	13µM*
Cc1ccc(NC(=O)CN2C(=O)NC(C)(C3CC3)C2=O)c([N+](=O)[O-])c1 (configuration not stated)	nt	-26%	nt	nt	5%	-3%
COc1ccccc1CNC(=O)c1cnc2ccccn2c1=O	-17%	?	i	-20%	7%	-7%
CCN(c1ccccc1)S(=O)(=O)c1ccc(Cl)c(NC(=O)COC(=O)c2ccc[n+]([O-])c2)c1	-1%	1%	-4%	-12%	13%	-12%
CCN(CC)c1ccc(-c2n[nH]c(=S)n2-c2ccccc2)cc1	?	?	-18%	-8%	11µM*	-27%
COc1ccc(C(=O)OCC(=O)c2c[nH]c3ccccc23)cc1OC	nt	4.7µM*	nt	nt	-21%	15µM*
N=c1ccn(Cc2cccc(Cl)c2)cc1	?	?	nt	1%	2.5µM*	2.6µM*
NC1=NC[C@H](Cc2ccccc2)N1CC1CCCCC1	-6%	nt	-5%	nt	8%	nt
O=C(Nc1cc(F)ccc1F)N1CCN(c2ccnc3cc(Cl)ccc23)CC1	nt	?	nt	1%	11µM*	?
Cc1nc(OCC(=O)c2ccc(Cl)cc2)c(C#N)c2c1COC(C)(C)C2	-14%	12µM*	i	4%	?	nt
CCC(Sc1nc(N)cc(N)n1)C(=O)O (configuration not stated)	nt	3.3µM*	nt	11%	-9%	nt
COCCn1nnnc1CN1C2CCCC1CC(NC(C)=O)C2 (configuration not stated)	nt	13µM*	nt	2%	-7%	29%
COc1cc(CNc2ccc3[nH]c(=O)[nH]c3c2)ccc1OCc1ccc(C)cc1	?	36%	?	6%	?	43%
Fc1ccccc1Oc1nc(-c2ccncc2)nc2ccccc12	nt	3.3µM*	nt	-1%	0.56µM*	?
COc1ccc(C2Oc3ccccc3C3=C2C(c2cccs2)n2ncnc2N3)cc1 (configuration not stated)	nt	nt	nt	?	?	8.3µM*
O=c1c(Cl)c(Cl)cnn1Cc1nnc(-c2ccc(Cl)cc2)o1	?	-43%	?	nt	10µM*	1%
SMILES	VACV Venus inh	Pf growth 96h	Vaccinia mCherry	NS1 inh	HCV inhibitor	Pf growth 48h
CN(Cc1cn(C)nc1-c1cccc(Cl)c1)CC1CCCCO1 (configuration not stated)	-14%	10µM*	-4%	2%	4%	6%
N#C/C(=C\c1ccc(O)cc1)C(=O)O	-18%	nt	10%	nt	1.1µM*	nt
CCOC(=O)N1CCN(C(=O)CN(CC)S(=O)(=O)c2cc(C)ccc2OC)CC1	-16%	?	-12%	0%	1%	31%
CCOc1ccc(CCNC(=O)C2CCN(c3nn4c(=O)cc(C)nc4s3)CC2)cc1	-14%	59%	-29%	3%	15%	10µM*
Clc1ccccc1Nc1nc(-c2ccncc2)nc2ccccc12	nt	?	nt	-6%	7.1µM*	13µM*
O=C1N/C(=N\S(=O)(=O)Cc2ccccc2)S/C1=C/c1cccc([N+](=O)[O-])c1	nt	?	nt	-4%	22%	?
CN1C[C@@H](CS(=O)(=O)N(C)C)C[C@@H]2c3cccc4c3c(cn4C)C[C@H]21	nt	nt	nt	4%	nt	nt
C/C(=N\NC(=S)NCc1ccccc1)c1ccccc1F	-7%	-28%	-24%	nt	?	?
CC(C)(C)NC(=O)C(c1ccncc1)N(C(=O)Cn1nnc(-c2ccc(F)cc2)n1)c1ccc(F)cc1 (configuration not stated)	0%	4%	3%	-1%	5%	2.6µM*
COc1cccc(N2CCN(S(=O)(=O)c3ccc4ccccc4c3)CC2)c1	-18%	4%	-11%	nt	22µM*	12%
CCC(=O)Nc1sc2c(c1C(=O)Nc1ccc(Br)cc1)CCCCC2	-21%	nt	-11%	nt	nt	nt
O=C(NCCCSc1ccccc1)c1cnc(Cl)c(Cl)c1	0%	20%	3%	-6%	14%	13%
O=C(NCCc1ccc2c(c1)OCO2)C1CCN(S(=O)(=O)c2ccc(Cl)cc2)CC1	-15%	nt	i	-6%	-23%	-30%
CCN(CC(=O)Nc1c(F)cccc1F)C(=O)/C=C/c1ccc(C)cc1	nt	47%	nt	nt	-30%	117%
O=C1N(CN2CCOCC2)c2ccccc2C12OCC(CCl)O2 (configuration not stated)	nt	0%	nt	-1%	6%	?
O=C(COc1ccccc1Cl)N1CCCC(N2CCN(c3ccc(F)cc3)CC2)C1 (configuration not stated)	nt	8.3µM*	nt	-50%	?	12µM*
O=c1[nH]c(-c2cccnc2)nc2sc(-c3ccccc3)cc12	nt	57%	nt	3%	-12%	99%
Cc1ccc(NC(=O)C2(C)CCN2C(C)C)cc1C (configuration not stated)	-2%	nt	38%	nt	nt	nt
CC(C)N(CC#CC(O)(c1ccccc1)c1ccccc1)CCO	-12%	2.3µM*	-10%	3%	8%	-11%
CCC(CC)C(=O)OCC(=O)Nc1ccc(S(=O)(=O)N2CCOCC2)cc1OC	nt	31%	nt	-8%	3%	nt
Cc1ccc(OCC(=O)Nc2ccc(CN3CCCCC3)cc2)c(C)c1	?	?	-20%	0%	?	?
